# Reference: PubChem BioAssay
# Calls of active or inactive are those of the source.
# What was measured:
# [1] = A549 cell viability effects, profiling panel, calcein-AM fluorescence, 48 h, basal (AID 1162); conditions: higher = more signal
# [2] = adipocyte viability effects, profiling panel, cell-based, 3T3-L1 adipocytes, calcein-AM fluorescence, 48 h, basal (AID 1163); conditions: 3T3-L1 adipocytes viability, higher = more signal
# [3] = HepG2 cell viability effects, profiling panel, calcein-AM fluorescence, 48 h, basal (AID 1164); conditions: higher = more signal
# [4] = MM1S cell viability effects, profiling panel, calcein-AM fluorescence, 48 h, basal (AID 1165); conditions: higher = more signal;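 note: viability of MM1S multiple myeloma cells under basal unstimulated conditions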
# [5] = basal RPMI8226 viability, no added stimulus, profiling panel, cell-based, calcein-AM fluorescence, 48 h, PK04 Diversity Set (AID 1166); conditions: RPMI8226 myeloma viability, higher = more signal;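 note: cells grown under basal conditions without added stimulus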
# [6] = basal HepG2 mitochondrial membrane potential changes, profiling panel, cell-based, JC-1 fluorescence, 24 h, 100 nL compound (AID 1167); conditions: higher = more signal
# [7] = basal 3T3-L1 adipocyte mitochondrial potential changes, profiling panel, cell-based, JC-1 fluorescence, 3T3-L1 adipocytes, 24 h, 100 nL compound (AID 1168); conditions: JC-1 mitochondrial fluorescence, higher = more signal, called active from +8 up or from −8 down
# [8] = basal RPMI8226 mitochondrial membrane potential changes, profiling panel, cell-based, JC-1 fluorescence, 24 h, 100 nL compound (AID 1169); conditions: RPMI8226 myeloma, JC-1 mitochondrial potential fluorescence, higher = more signal
# [9] = basal MM1S mitochondrial membrane potential changes, profiling panel, cell-based, JC-1 fluorescence, 24 h, 100 nL compound (AID 1170); conditions: higher = more signal
# [10] = A549 lung cancer cell viability effects, profiling panel, resazurin fluorescence, 24 h, PK04 Diversity Set (AID 1171); conditions: higher = more signal, called active from +8 up or from −8 down
# Note: test concentration not given here.
smiles,measurement,setting,value
CC(C)CNC(=O)[C@@]1(C)c2ccccc2C(=O)N(C(C)C)[C@H]1c1ccc(CO)cc1,z-score,[1],-0.238
same,z-score,[2],-0.511
same,z-score,[3],-0.178
same,z-score,[4],0.0151
same,z-score,[5],-0.847
same,z-score,[6],-0.372
same,z-score,[7],-0.638 (inactive)
same,z-score,[8],0.809
same,z-score,[9],-0.481
same,z-score,[10],-0.0586 (inactive)
C/C=C/[C@H](CCn1cc([C@H](O)c2ccccc2)nn1)[Si](C)(C)c1ccc(OC)cc1,z-score,[1],-0.0186
same,z-score,[2],-0.358
same,z-score,[3],-0.689
same,z-score,[4],-1.58
same,z-score,[5],-1.43
same,z-score,[6],-1.4
same,z-score,[7],0.644 (inactive)
same,z-score,[8],-0.569
same,z-score,[9],-0.629
same,z-score,[10],0.22 (inactive)
Cc1ccc(N2C(=O)c3ccccc3[C@@H](C(=O)NC(C)C)[C@@H]2c2ccc(CO)cc2)nc1,z-score,[1],-0.749
same,z-score,[2],-0.0953
same,z-score,[3],-0.617
same,z-score,[4],0.385
same,z-score,[5],-0.526
same,z-score,[6],0.199
same,z-score,[7],-0.286 (inactive)
same,z-score,[8],0.918
same,z-score,[9],-0.67
same,z-score,[10],2.16 (inactive)
COc1ccc([Si](C)(C)[C@@H]2[C@@H](CCn3cc([C@H](O)c4ccccc4)nn3)O[C@]3(C(=O)N(C)c4ccccc43)[C@H]2C)cc1,z-score,[1],-0.536
same,z-score,[2],1.27
same,z-score,[3],-1.01
same,z-score,[4],-2.69
same,z-score,[5],-3.85
same,z-score,[6],0.988
same,z-score,[7],-0.42 (inactive)
same,z-score,[8],-0.866
same,z-score,[9],-0.252
same,z-score,[10],-1.89 (inactive)
Cc1ccc(S[C@]2(C(=O)NCc3ccccc3)CC(=O)N(Cc3cc(C(F)(F)F)cc(C(F)(F)F)c3)[C@@H]2c2ccc(CO)cc2)cc1,z-score,[1],-0.549
same,z-score,[2],0.774
same,z-score,[3],0.224
same,z-score,[4],-0.125
same,z-score,[5],-1.17
same,z-score,[6],-0.271
same,z-score,[7],-0.525 (inactive)
same,z-score,[8],1.13
same,z-score,[9],-0.476
same,z-score,[10],0.7 (inactive)
C=CC[C@@]1(C(=O)NCCN2CCOCC2)N=C(c2ccc(OCCCO)cc2)O[C@@H]1c1ccccc1CN=[N+]=[N-],z-score,[1],-0.0982
same,z-score,[2],1.56
same,z-score,[3],0.88
same,z-score,[4],-2.94
same,z-score,[5],-1.03
same,z-score,[6],1.86
same,z-score,[7],-0.224 (inactive)
same,z-score,[8],-0.129
same,z-score,[9],-0.029
same,z-score,[10],-0.468 (inactive)
COc1ccc([Si](C)(C)[C@@H]2[C@@H](CCO)O[C@]3(C(=O)N(Cc4cccc(N5CCCCC5=O)c4)c4ccccc43)[C@H]2C)cc1,z-score,[1],-0.86
same,z-score,[2],0.161
same,z-score,[3],-1.7
same,z-score,[4],-2.75
same,z-score,[5],-1.65
same,z-score,[6],-1.94
same,z-score,[7],0.128 (inactive)
same,z-score,[8],-1.02
same,z-score,[9],-1.43
same,z-score,[10],-0.55 (inactive)
O=C(NCc1ccccc1)[C@@H]1c2ccccc2C(=O)N(C2CCCCC2)[C@H]1c1ccc(CO)cc1,z-score,[1],1.53
same,z-score,[2],-0.116
same,z-score,[3],1.54
same,z-score,[4],0.499
same,z-score,[5],-0.0572
same,z-score,[6],2.46
same,z-score,[7],0.401 (inactive)
same,z-score,[8],0.739
same,z-score,[9],-0.531
same,z-score,[10],-0.222 (inactive)
COCCOC(=O)N1C(=O)[C@@]2(c3cc(C#Cc4ccc(OC)cc4)ccc31)[C@H](C(N)=O)[C@H]1C(=O)O[C@H](c3ccccc3)[C@H](c3ccccc3)N1[C@@H]2c1ccc(O)cc1,z-score,[1],0.363
same,z-score,[2],0.632
same,z-score,[3],-0.905
same,z-score,[4],0.152
same,z-score,[5],-2.22
same,z-score,[6],-0.933
same,z-score,[7],0.454 (inactive)
same,z-score,[8],-0.677
same,z-score,[9],-0.317
same,z-score,[10],0.179 (inactive)
C=C(C(=O)CC[C@@H](OC(C)=O)c1ccc(OCCO)cc1)C(C)C,z-score,[1],-0.382
same,z-score,[2],-0.0315
same,z-score,[3],0.185
same,z-score,[4],-1.06
same,z-score,[5],0.16
same,z-score,[6],-0.637
same,z-score,[7],-0.191 (inactive)
same,z-score,[8],0.0885
same,z-score,[9],0.109
same,z-score,[10],-0.222 (inactive)
CCCNC(=O)[C@@]1(C)c2ccccc2C(=O)N(Cc2cc(C(F)(F)F)cc(C(F)(F)F)c2)[C@H]1c1ccc(CO)cc1,z-score,[1],-0.283
same,z-score,[2],0.531
same,z-score,[3],0.0751
same,z-score,[4],0.341
same,z-score,[5],-1.23
same,z-score,[6],1.22
same,z-score,[7],-0.161 (inactive)
same,z-score,[8],-0.0935
same,z-score,[9],-0.643
same,z-score,[10],1.27 (inactive)
CC(C)C(=C=CC[C@H](O)c1ccccc1OCCO)CCO,z-score,[1],-0.417
same,z-score,[2],-1.06
same,z-score,[3],-0.07
same,z-score,[4],-0.256
same,z-score,[5],-1.56
same,z-score,[6],-0.926
same,z-score,[7],-0.318 (inactive)
same,z-score,[8],-0.424
same,z-score,[9],-0.305
same,z-score,[10],-0.245 (inactive)
CN(C)CCCC[C@@H]1NC(=O)[C@@H]2C[C@H](C(=O)NCc3ccc(F)cc3)[C@H](c3cccc(OCCO)c3)N2C1=O,z-score,[1],0.514
same,z-score,[2],-0.0506
same,z-score,[3],0.554
same,z-score,[4],0.731
same,z-score,[5],1.02
same,z-score,[6],2.08
same,z-score,[7],0.544 (inactive)
same,z-score,[8],0.46
same,z-score,[9],-0.749
same,z-score,[10],-0.158 (inactive)
[N-]=[N+]=Nc1ccccc1[C@H]1OC(c2ccc(OCCCO)cc2)=N[C@@]1(CCS(=O)(=O)c1ccccc1)C(=O)N1CCOCC1,z-score,[1],0.412
same,z-score,[2],-0.0376
same,z-score,[3],0.402
same,z-score,[4],-0.655
same,z-score,[5],-0.184
same,z-score,[6],-1.34
same,z-score,[7],-0.392 (inactive)
same,z-score,[8],-0.666
same,z-score,[9],-1.47
same,z-score,[10],-0.913 (inactive)
